Rows were chosen to be rich in hits. Some 8% of all compounds tested hit in one or more screens of this group.
HCMV antiviral = inhibitors of human cytomegalovirus; activity change, negative = inhibition, % at 57.5 µM; HFF cells, HCMV-luciferase reporter, 72 h; hits give low values; hit rate 4.5% among 410,000; AID 1259415; in the data active = activity change below about -60%; inconclusive = no clear call, values can overlap the other calls; inactive = above about -39%; also: % is scaled to controls: 0 for no effect and ±100 for the full control effect
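Human foreskin fibroblasts infected with luciferase-reporter HCMV at MOI 1 PFU/cell, compounds at two doses. Luciferase measured 72 h post infection; normalized to buffer-only basal and Salinomycin (10uM) controls.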
LASV entry inh = inhibitors of Lassa virus binding or cell entry; AID 540256; hit rate 1.2% among 300,000; Potency, µM (titrated, usually from 37.9 µM), for the others: at the top dose activity change, negative = inhibition, hits mostly inhibitors; Lassa virus pseudotype entry inhibition, cell reporter; calls by dose curve; tested in HEK293 cells; also: potency is read from the fitted curve at half-maximal effect; % is scaled to controls: 0 for no effect and ±100 for the full control effect; nearly all actives have a fitted effect of over 50% in size
FMDV inh = foot and mouth disease virus antiviral activity; FMDV antiviral cell-based qHTS; Potency, µM (highest dose often 57.9 µM), for inactives: at the highest dose activity change, negative = inhibition, usual class: inhibitors; hit rate 1.2% among 410,000; calls by dose curve; tested in HEK293T cells; also: read-out not given here; potency is read from the fitted curve at half-maximal effect; % is scaled to controls: 0 for no effect and ±100 for the full control effect; nearly all actives have a fitted effect of over 45% in size
HCV inhibitor = HCV inhibition. AID 651820. Huh7.5.1 HCVcc-Cre infection, luciferase reporter, 44 h. Potency, µM (series often up to 41.8 µM), without a hit: top-dose activity change, negative = inhibition, hits mostly inhibitors. hit rate 3.4% among 340,000; active = well fitted inhibition curve with a large enough effect; inconclusive = small, poorly fitted or top-dose-only effect, or another doubt; inactive = no such curve, though single readings can be large or run the other way; also: potency is read from the fitted curve at half-maximal effect; % is scaled to controls: 0 for no effect and ±100 for the full control effect
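Antiviral activity was scored by luciferase reporter output from cells infected with HCVcc-Cre (~0.5 moi) in presence of compound, 44 h infection period, cells seeded 1,000/well 4 h prior.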
SARS PLpro yeast = blocks SARS-CoV papain-like protease in a yeast assay; S. cerevisiae expressing SARS-CoV PLpro, growth rescue; Potency, µM (doses to about 32.9 µM), inactives show top-dose activity, positive = growth rescue, usual class: activators; hit rate 0.19% among 330,000; AID 485353; calls by dose curve; also: potency is read from the fitted curve at half-maximal effect; 0% is about no effect; nearly all actives have a fitted effect of over 55% in size
MARV entry inh = inhibitors of Marburg virus binding or cell entry | Potency, µM (highest dose often 37.8 µM), without a hit: at the highest dose activity change, negative = inhibition, actives largely listed as inhibitors | hit rate 1.8% among 300,000 | Marburg virus pseudotyped entry inhibition, cell reporter; calls by dose curve; tested in HEK293 cells; also: potency is read from the fitted curve at half-maximal effect; % is scaled to controls: 0 for no effect and ±100 for the full control effect
Active calls of the source: *; ? = inconclusive; · = no result given; ! = not confirmed by another sample; [ ] = remark or other dose.

SMILES | HCMV antiviral | LASV entry inh | FMDV inh | HCV inhibitor | SARS PLpro yeast | MARV entry inh
O=C(/C=C/c1cccc2ccccc12)c1ccncc1 | -83* | ? | 14µM* | 16µM* | -90% | ?
COc1ccc2c(=O)cc(-c3ccncc3)oc2c1OC | -38 | -18%[46.1 µM] | -13% | 11µM* | · | ?
COc1ccc(S(=O)(=O)N(C)CC(=O)Nc2ccc3c(c2)OCO3)cc1 | 21 | -15% | · | ? | -4% | 6%
COc1ccc(OC)c(/C(C)=N/Nc2ccc(C(=O)O)cc2)c1 | -96* | 30%[46.1 µM] | -19% | 24% | -2% | 20%[46.1 µM]
COC1=CC(=O)c2ccccc2C1=O | · | · | ? | 1µM* | -19% | ·
COc1cc2cc(C(=O)N3CCN(Cc4ccc5c(c4)OCO5)CC3)[nH]c2cc1OC | -92* | · | -19% | ? | 3% | ·
COC(=O)CC=C1c2ccccc2OC[C@@H](OC)[C@H]1C | · | · | · | · | · | 2%[14.2 µM]
COc1cccc(C(=O)Nc2ccccc2)c1 | 79 | 3% | 44% | -8% | -18% | 9%
COc1ccc(C(=O)Nc2ccc3c(c2)CCCN3C(=O)c2cccs2)c(OC)c1 | ? | ? | ? | -18% | -11% | ·
O=C(C1CCN(C2CCN(Cc3ccc4c(c3)CCO4)CC2)CC1)N1CCCC1 | -20 | -5%[46.1 µM] | -24% | ? | -1% | 4.5µM*
COc1cc(CNc2ccc3[nH]c(=O)[nH]c3c2)ccc1OCc1ccccc1C | -70* | -11% | ? | -38% | -2% | -22%
CCn1cnc2cc(NCc3ccccc3Cl)ccc21 | -39 | 5% | 26% | -23% | -11% | 21%
CN(c1ccccc1)S(=O)(=O)c1cccc(C(=O)N2CCCCCC2)c1 | -34 | ? | -7% | ? | 0% | -25%[46.1 µM]
COc1ccc2ccccc2c1/C=N/NC(=O)c1cccc(C)c1 | 7 | · | -7% | 11µM* | · | ·
CN(CC(=O)Nc1cccc(F)c1)C(=O)c1cc(-c2cccs2)nn1-c1ccccc1 | -12 | 4% | ? | 11µM* | 2% | -19%
COc1cccc2cc(C(=O)NCc3ccco3)c(=Nc3ccc(C(=O)O)cc3)oc12 | -78* | 4% | · | 13% | 9% | 8%
COc1ccc([C@H]2/C=C\CN(C(=O)c3ccc(C)cc3)[C@@H](C)C(=O)N2Cc2ccc(F)cc2)cc1 | -15 | · | -7% | ? | · | ·
CC(C)CCNC(=O)c1csc2c1CCCCC2 | 3 | -1% | 40% | 1% | 1% | 19%[46.1 µM]
Cc1ccc(CCNC(=O)c2ccc3c(c2)N(Cc2ccccc2F)C(=O)c2ccccc2S3=O)cc1 (stereo not given) | -11 | 6%[46.1 µM] | -20% | · | · | 19%[46.1 µM]
CCOc1ccc(S(=O)(=O)NCCc2sc3nc(-c4ccc(F)cc4)nn3c2C)cc1 | ? | ? | -18% | · | · | ·
NCCCn1c(C(=O)c2ccc(Cl)cc2)c2ccc([N+](=O)[O-])cc2[n+]1[O-] | -4 | · | -9% | 10µM* | 3% | ·
COc1ccc(CC(=O)Nc2ccc(-c3nc4ccccc4s3)c(C)c2)cc1OC | 27 | ? | -27% | · | · | ·
O=C(NCCCCCCNC(=O)ON=C1CCCCC1)ON=C1CCCCC1 | · | · | 2% | · | · | ·
CCOC(=O)c1cc(-c2ccccc2)n(CC(=O)NCc2ccccc2OC)c1C | -61* | 7.1µM* | -10% | · | · | ·
C=C1CC2C(CCC3(C)C2CCC3(O)C(C)=O)C2(C)CCC(=O)C=C12 (stereo not given) | -79* | 5.6µM* | 25µM* | -12% | -1% | ?
SMILES | HCMV antiviral | LASV entry inh | FMDV inh | HCV inhibitor | SARS PLpro yeast | MARV entry inh
CN(C)c1cccc2c1c(NC(=O)Nc1ccc(F)cc1F)nn2C | -63* | · | -6% | ? | 1% | ·
CSCCC(NC(=O)c1ccccc1Br)C(=O)NNC(=O)c1cc(C)oc1C (stereo not given) | -63* | · | -23% | -14% | 1% | ·
CC(=O)SC(C[N+](=O)[O-])c1cn(C(C)=O)c2ccccc12 (stereo not given) | -106* | -24% | 28µM* | 11µM* | -44% | -15%
Cn1cc(/C=N/NC(=O)c2ccccc2O)c2ccccc21 | 14 | · | 43% | -8% | -1% | ·
O=C(OCc1ccccc1)N1CCC2CC1c1cc(N3CCOCC3)ccc12 (stereo not given) | 14 | · | 3% | 0.32µM* | · | ·
Cc1ccc(OCCN2C(=O)C(=O)c3cc(C)ccc32)cc1 | -92* | · | -3% | ? | -1% | ·
CC(C)c1ccc2c(c1)CCC1C(C)(CN)CCCC21C (stereo not given) | -27 | ? | ? | ? | -1% | 10µM*
CCN1C(=NCCCOC(C)C)N[C@@H](CCc2ccccc2)[C@H](C(=O)OC)[C@H]1C | · | · | · | · | · | 3%[14.2 µM]
CCCCN(CC)S(=O)(=O)c1ccc(C(=O)N=c2sc3cc(NC(C)=O)ccc3n2C)cc1 | -72* | -29% | -17% | ? | 14% | 14%
CCOc1ccc(NC(=O)c2ccc(CN3CCc4ccccc4C3)cc2)cc1 | ? | -11%[46.1 µM] | ? | 2µM* | · | ?
Cc1cccc(C)c1NC(=O)CN1C(=O)S/C(=C\c2cccn2-c2cccc(C(=O)O)c2)C1=O | -73* | 10% | -10% | 2% | 5% | 12%
COc1ccc2c(c1)/C(=N/OC(=O)c1cccs1)CCC2 | -13 | -2% | -9% | -13% | -21% | 21%[46.1 µM]
O=C(CSC1=Nc2ccccc2C2CC=NN12)Nc1ccc2c(c1)OCO2 (stereo not given) | 50 | -2%[46.1 µM] | 20µM* | ? | -3% | ?
Cc1csc2nc(COC(=O)c3ccc(NC(=O)C(C)C)cc3)cc(=O)n12 | -34 | ? | 5% | · | · | ·
Cc1oc(-c2cc(F)ccc2F)nc1CN1CCN(c2ncnc3ccccc23)CC1 | -63* | · | 16µM* | 0.56µM* | -3% | ·
COc1ccc(S(=O)(=O)N2CCCC2)cc1NC(=O)c1ccccc1 | -14 | 29% | -21% | 13% | 9% | 8%[46.1 µM]
c1ccc(-c2n[nH]c3c2CCC3)cc1 | -16 | -2% | 0% | 13µM* | -4% | ?
CCN(CC)CCOC(=O)c1ccc(NC(=O)c2cc3c(=O)n(CC)c4ccccc4c3s2)cc1 | 7 | 26%[46.1 µM] | 5% | · | · | -3%[46.1 µM]
CCN(CC)CCNC(=O)c1ccc(N2CCCCC2)c(NS(=O)(=O)c2ccc(C)cc2)c1 | ? | -26% | 0% | 11µM* | 1% | ?
COc1cc(O)c(C(CC(=O)N2CCOCC2)c2ccc3c(c2)OCO3)c(OC)c1 (stereo not given) | ? | · | -8% | 11µM* | -1% | ·
CC1(C(=O)Nc2ccc3c(c2)OCO3)Cc2c(-c3ccccc3)ccnc2O1 (stereo not given) | -12 | · | -9% | · | · | ·
O=C(CCl)NCCCN(C(=O)C(Cl)Cl)c1ccc([N+](=O)[O-])cc1 | -103* | · | -29% | ? | 2% | ·
C=CCC(C)(NCc1ccccc1)C(=O)OCC (stereo not given) | · | · | · | · | · | 20%[14.2 µM]
CCOc1cc(CNC(=O)c2ccccc2NC(=O)c2nsc3ccccc23)ccc1OC | -82* | 0%[46.1 µM] | -20% | · | · | ·
O=C(O)Cn1cc(C(=O)C(F)(F)F)c2ccccc21 | -17 | -2%[46.1 µM] | 11% | 3% | 3% | ?
COC(=O)[C@]1(CC=Cc2ccccc2)C=C[C@@H](C)[C@H](c2ccccc2Br)N1C(=O)C(F)(F)F | · | · | · | · | · | 13%[14.2 µM]
